Laboratory results: PubChem BioAssay (NCI)
This is part of a sample that, as a whole, favours compounds with a hit. Of some 79,000 tested, about 15% had one in any assay. Activity calls are given as the source filed them. Rule as the data show it: active = growth inhibition above about 70%; inactive = the rest.

How the values were obtained:
[1] = NCI Yeast Anticancer Drug Screen. Data for the wt1 strain (AID 149);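 also: 0% = growth of vehicle-treated wt1 cultures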; settings: S. cerevisiae wt1 strain (SPY 50644) growth inhibition, stronger effect = higher value
How it was run: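 Yeast wt1 strain exposed to compounds; growth inhibition measured relative to vehicle-treated controls.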

[2] = NCI Yeast Anticancer Drug Screen. Data for the rad50EPP+ strain (AID 151);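 also: 0% = growth of vehicle-treated control cultures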; settings: S. cerevisiae rad50 mutant strain, stronger effect = higher value
How it was run: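 One strain with a rad50 alteration (rad50EPP+) was compound-treated, its growth then compared to that of vehicle controls.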

[3] = NCI Yeast Anticancer Drug Screen. Data for the mgt1 strain (AID 153); settings: S. cerevisiae mgt1 mutant growth inhibition, stronger effect = higher value
How it was run: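 After exposure of the mgt1 yeast mutant to compound, growth was measured and reported as inhibition compared with vehicle controls.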

[4] = NCI Yeast Anticancer Drug Screen. Data for the rad50 strain (AID 155);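 also: 0% = growth of vehicle-only cultures of the same strain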; settings: S. cerevisiae rad50 strain growth inhibition, stronger effect = higher value
How it was run: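 Yeast carrying a defined DNA repair defect were exposed to test compounds, and growth was compared with vehicle-treated controls to give percent inhibition.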

[5] = NCI Yeast Anticancer Drug Screen. Data for the mec2-1 strain (AID 157); settings: S. cerevisiae mec2-1 strain, stronger effect = higher value
How it was run: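 Test agents were screened against the mec2-1 yeast strain, with defined DNA repair or cell cycle alteration. Growth was scored as inhibition against vehicle-only controls.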

[6] = NCI Yeast Anticancer Drug Screen. Data for the rad14 strain (AID 159);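 also: 0% = growth of vehicle-treated control cultures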; settings: S. cerevisiae rad14 strain growth inhibition, stronger effect = higher value
How it was run: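 Yeast cells carrying a defined DNA-repair defect were exposed to compounds, and growth inhibition was calculated relative to vehicle-treated control cultures.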

[7] = NCI Yeast Anticancer Drug Screen. Data for the sgs1 mgt1 strain (AID 161);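 also: 0% = growth of cultures given vehicle only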; settings: S. cerevisiae sgs1 mgt1 strain, stronger effect = higher value
How it was run: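 Genetically altered yeast, compound exposure, growth inhibition relative to vehicle.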

[8] = NCI Yeast Anticancer Drug Screen. Data for the CLN2oe strain (AID 163);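 also: 0% = growth of vehicle-only control cultures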; settings: S. cerevisiae CLN2oe strain, stronger effect = higher value
How it was run: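 Here, growth inhibition in a cell-cycle-altered yeast strain after compound exposure was quantified against vehicle control growth.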

[9] = NCI Yeast Anticancer Drug Screen. Data for the cln2 rad14 strain (AID 165);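 also: 0% = growth equal to vehicle treated cultures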; settings: S. cerevisiae cln2 rad14 strain, stronger effect = higher value
How it was run: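 Growth of compound-exposed yeast (cln2 rad14 genotype) measured and expressed as inhibition relative to vehicle.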

[10] = NCI Yeast Anticancer Drug Screen. Data for the bub3 strain (AID 167); settings: S. cerevisiae bub3 mutant strain, stronger effect = higher value
How it was run: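 Compounds were applied to a genetically altered yeast strain carrying a cell-cycle control defect. Growth inhibition was scored against vehicle-treated controls.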

[11] = NCI Yeast Anticancer Drug Screen. Data for the wt2 strain (AID 169);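 also: 0% = growth of vehicle-treated yeast cultures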; settings: S. cerevisiae wt2 strain growth inhibition, stronger effect = higher value
How it was run: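 Genetically defined yeast strains from a DNA-repair/cell-cycle panel were used. Compound-exposed yeast growth was measured, and the inhibition was calculated relative to vehicle treatment.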

[12] = NCI Yeast Anticancer Drug Screen. Data for the sgs1 strain (AID 173);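 also: 0% = growth of vehicle-only control cultures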; settings: S. cerevisiae sgs1 mutant, stronger effect = higher value
How it was run: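 Relative growth inhibition, referenced to vehicle, was determined in a yeast strain with a defined alteration affecting DNA damage repair or cell cycle control after compound exposure.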

[13] = NCI Yeast Anticancer Drug Screen. Data for the mlh1 rad18 strain (AID 175); settings: S. cerevisiae mlh1 rad18 strain growth inhibition, stronger effect = higher value
How it was run: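 In this whole-cell yeast screen, a strain with altered DNA damage repair is challenged with compound, and its growth is measured against matched vehicle-treated controls.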

[14] = NCI Yeast Anticancer Drug Screen. Data for the rad18 strain (AID 177); settings: S. cerevisiae rad18 mutant growth inhibition, stronger effect = higher value
How it was run: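 Screen uses a yeast strain with a defined lesion in DNA damage repair; compound effect is read as loss of growth compared to untreated vehicle cultures.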

[15] = at 5.0 µM (retest, dose inferred, filed as 0.5)
[16] = at 50.0 µM (retest, dose inferred, filed as 5.0)

Measured: growth inhibition

COc1cc(O)c2c(O)c3c(c4c2c1[C@]1(C4)C(C)=CCCC1(C)C)[C@H](O)[C@@]1(O)CC(=O)C(C(N)=O)=C(O)[C@@]1(O)C3=O
inactive: [1]; at 1.2 µM -16% | [1]; at 3.7 µM 56% | [2]; at 1.2 µM -52% | [2]; at 3.7 µM 60% | [3]; at 1.2 µM -16% | [4]; at 1.2 µM -37% | [4]; [15] 2% | [5]; at 1.2 µM -36% | [6]; at 1.2 µM -57% | [6]; at 3.7 µM 50% | [7]; [15] 21% | [8]; at 1.2 µM -6% | [9]; [15] 1% | [10]; at 1.2 µM -1% | [10]; [15] -7% | [11]; at 1.2 µM -30% | [11]; at 3.7 µM -16% | [12]; at 1.2 µM -38% | [13]; [15] -5% | [14]; at 1.2 µM -21%
active: [1]; at 11.0 µM 98% | [1]; at 33.0 µM 97% | [1]; at 100.0 µM 93% | [2]; at 11.0 µM 97% | [2]; at 33.0 µM 96% | [2]; at 100.0 µM 89% | [3]; at 3.7 µM 94% | [3]; at 11.0 µM 99% | [3]; at 33.0 µM 98% | [3]; at 100.0 µM 93% | [4]; at 3.7 µM 87% | [4]; at 11.0 µM 97% | [4]; at 33.0 µM 96% | [4]; [16] 97% | [4]; at 50.0 µM 97% | [4]; at 100.0 µM 92% | [5]; at 3.7 µM 87% | [5]; [15] 83% | [5]; at 11.0 µM 98% | [5]; at 33.0 µM 98% | [5]; [16] 98% | [5]; at 50.0 µM 98.7% | [5]; at 100.0 µM 94% | [6]; at 11.0 µM 97% | [6]; at 33.0 µM 97% | [6]; at 100.0 µM 93% | [7]; [16] 98% | [7]; at 50.0 µM 98.7% | [8]; at 3.7 µM 94% | [8]; at 11.0 µM 98% | [8]; at 33.0 µM 97% | [8]; at 100.0 µM 93% | [9]; [16] 98% | [9]; at 50.0 µM 98.1% | [10]; at 3.7 µM 77% | [10]; at 11.0 µM 98% | [10]; at 33.0 µM 97% | [10]; [16] 98% | [10]; at 50.0 µM 98.2% | [10]; at 100.0 µM 94% | [11]; at 11.0 µM 97% | [11]; at 33.0 µM 96% | [11]; at 100.0 µM 95% | [12]; at 3.7 µM 88% | [12]; at 11.0 µM 97% | [12]; at 33.0 µM 97% | [12]; at 100.0 µM 93% | [13]; [16] 97% | [13]; at 50.0 µM 96.8% | [14]; at 3.7 µM 85% | [14]; at 11.0 µM 97% | [14]; at 33.0 µM 97% | [14]; at 100.0 µM 95%
